Screening data as filed in PubChem BioAssay.
The full list was thinned out, with hits kept by preference.
TcdB inh: TcdB glycohydrolase inhibition. 350,000 compounds, 0.24% hits. TcdB glycohydrolase enzymatic assay, plate reader. inhibition, % at 9.99 µM; in the data active = inhibition above about 10%
Autofluor counter: compound fluorescence in toxin protease inhibitor counterscreen; compound autofluorescence counterscreen, microsphere flow cytometry; active compounds read high; fluorescence intensity (concentration not given with the values); 360,000 compounds, 3.1% hits; in the data active = fluorescence intensity above about 16000; inconclusive = no clear call, values can overlap the other calls
BoNT-A LC inh2: blocks Botulinum neurotoxin A light chain protease | AID 588499 | multiplex microsphere protease substrate cleavage, flow cytometry | 360,000 compounds, 0.17% hits | inhibition, % at 10 µM; also: plate controls were buffer without enzyme for full effect and enzyme alone for no effect
BoNT F protease: inhibitors of Botulinum neurotoxin F light chain protease. 360,000 compounds, 0.22% hits. inhibition, % at 10 µM. AID 588497. Multiplex microsphere protease cleavage assay, flow cytometry; in the data active = inhibition above about 35%, passing the limit was not always enough; inconclusive = no clear call, values can overlap the other calls; also: plate controls were buffer without enzyme for full effect and enzyme alone for no effect
Anthrax LF inh2: anthrax lethal factor protease inhibition. P15917. 360,000 compounds, 0.12% hits. multiplex microsphere protease cleavage assay, LF. inhibition, % at 10 µM; also: plate controls were buffer without enzyme for full effect and enzyme alone for no effect
Target sequence (P15917 whole entry, looked up): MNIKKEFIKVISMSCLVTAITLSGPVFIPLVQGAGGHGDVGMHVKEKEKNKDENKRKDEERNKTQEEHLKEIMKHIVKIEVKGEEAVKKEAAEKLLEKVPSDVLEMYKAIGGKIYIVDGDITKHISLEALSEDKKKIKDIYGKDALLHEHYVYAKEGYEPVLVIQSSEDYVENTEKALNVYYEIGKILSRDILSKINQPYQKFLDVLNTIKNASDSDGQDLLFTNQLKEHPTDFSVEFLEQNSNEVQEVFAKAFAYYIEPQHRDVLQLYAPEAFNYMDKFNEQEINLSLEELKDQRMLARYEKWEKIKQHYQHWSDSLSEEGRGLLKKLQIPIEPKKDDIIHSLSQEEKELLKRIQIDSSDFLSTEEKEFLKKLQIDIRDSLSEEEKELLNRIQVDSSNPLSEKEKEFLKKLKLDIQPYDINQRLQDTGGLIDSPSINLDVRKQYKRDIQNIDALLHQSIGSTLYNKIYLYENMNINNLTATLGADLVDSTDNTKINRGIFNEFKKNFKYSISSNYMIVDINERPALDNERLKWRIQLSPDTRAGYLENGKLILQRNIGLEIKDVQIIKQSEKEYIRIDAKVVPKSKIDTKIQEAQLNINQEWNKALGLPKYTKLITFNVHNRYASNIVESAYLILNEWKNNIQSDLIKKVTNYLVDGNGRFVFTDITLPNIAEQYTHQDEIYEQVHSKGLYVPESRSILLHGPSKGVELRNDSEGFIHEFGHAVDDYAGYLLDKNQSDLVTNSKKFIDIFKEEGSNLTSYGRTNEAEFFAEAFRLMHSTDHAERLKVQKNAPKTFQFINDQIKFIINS
Starred values were filed as active, the others as inactive; ? = inconclusive; / = no result given. Rule as the data show it, unless noted: active = inhibition above about 30%; inconclusive = no clear call, values can overlap the other calls; inactive = below that.

SMILES	TcdB inh	Autofluor counter	BoNT-A LC inh2	BoNT F protease	Anthrax LF inh2
Cc1noc(C)c1S(=O)(=O)Nc1ccc2c(c1)C(=O)N([C@@H](C)CO)C[C@@H](C)[C@H](CN(C)C(=O)NC(C)C)OCCCC[C@H](C)O2	1	/	/	/	/
COc1ccccc1OCc1nc2ccccc2[nH]1	/	17050*	-1	-5	-2
O=C(C[C@H]1CC[C@H](NC(=O)Nc2ccc(F)cc2)[C@@H](CO)O1)NCc1cccc(F)c1	0	/	/	/	/
CN1CCN(c2ccccc2NC(=O)c2cccc([N+](=O)[O-])c2)CC1	/	3821	0	-33	-16
NC(=O)Cn1nnc(-c2ccc(C(F)(F)F)cc2)n1	/	21710*	?	-10	-2
CC1CCCN(S(=O)(=O)c2ccc(NC(=O)CN3CCN(C)CC3)cc2)C1 (stereo unspecified)	/	16136*	0	-2	1
CC1CCN(S(=O)(=O)c2cccc(-c3nnc(-c4cccnc4)o3)c2)CC1	/	3713	0	-2	-4
COc1ccc(C2=NO[C@@H]3C(=O)N(c4c(C)cccc4C)C(=O)[C@H]23)cc1OC	/	22305*	?	0	-2
COc1ccc(C2C3=C(CC(C)(C)CC3=O)Nc3c2c(=O)[nH]c(=O)n3Cc2ccccc2)cc1OC (stereo unspecified)	/	23655*	-1	-4	-2
O=C(C[C@@H]1C[C@H]2c3cc(NS(=O)(=O)c4ccc(F)cc4)ccc3O[C@H]2[C@@H](CO)O1)NCc1cc(F)ccc1F	0	/	/	/	/
CCN1CCN(C(=O)c2ccccc2N(Cc2ccccc2)S(=O)(=O)c2ccc(C)cc2)CC1	/	21954*	?	1	-3
Nc1c(N(CCC2=CCCCC2)C(=O)c2ccc([N+](=O)[O-])o2)c(=O)[nH]c(=O)n1Cc1ccccc1	1	/	/	/	/
Cc1cc(NC(=O)CSc2nnc(-c3ccco3)n2Cc2ccccc2)no1	/	3763	-1	-13	4
CCCCCc1nc(-c2nonc2N)no1	/	3362	-3	-22	-6
C[C@@H]1CN([C@H](C)CO)C(=O)Cc2cc(NC(=O)Nc3ccccc3)ccc2O[C@H]1CN(C)S(=O)(=O)c1cccs1	-1	/	/	/	/
C=CCN1C(=O)/C(=C/c2ccc(-c3ccc(F)cc3)o2)SC1=S	1	3620	79*	26	64*
CCCc1ccc(Oc2cc(N3CCOCC3)nc(-c3ccccc3)n2)cc1	0	23308*	1	-1	-2
Cc1cccc(C2=N/C(=C\c3cccs3)C(=O)O2)c1	1	4541	1	0	6
CCCC(=O)Nc1ccc(NC(=O)c2ccco2)c(OC)c1	0	11080	-1	2	1
CC(C)Oc1ccc(C2C(C#N)=C(N)Oc3c2oc(CO)cc3=O)cc1 (stereo unspecified)	-1	4539	-1	-2	-3
CCOC(=O)c1cnc(SCC(=O)c2ccc(C)cc2)nc1N	/	2564	1	-2	7
C=CCOc1ccccc1/C=N/O	/	24314*	?	-5	-2
CCOC(=O)C1CCCN(C2CC(=O)N(c3cccc(C(F)(F)F)c3)C2=O)C1 (stereo unspecified)	/	23785*	?	-5	-3
CCCC1C(C(=O)OCC)=C(C)NC(C)=C1C(=O)OCC	/	5086	0	-24	-1
Cc1ccc(S(=O)(=O)Nc2ccccc2C(N)=O)cc1	/	17497*	-2	-12	-1
SMILES	TcdB inh	Autofluor counter	BoNT-A LC inh2	BoNT F protease	Anthrax LF inh2
CCC(=O)N1C[C@@H](C)[C@H](OC)CN(C)C(=O)c2ccc(NC(=O)Nc3ccccc3)cc2OC[C@H]1C	-2	/	/	/	/
C[C@H]1CCCCO[C@H](CN(C)S(C)(=O)=O)[C@@H](C)CN([C@@H](C)CO)C(=O)c2cc(NC(=O)c3ccncc3)ccc2O1	-9	/	/	/	/
CC(=O)c1ccc(NC2c3ncccc3C(=O)N2Cc2ccc(F)cc2)cc1 (stereo unspecified)	/	21897*	5	4	1
Oc1c(C=C2N=c3ccccc3=N2)sc(=S)n1-c1ccccc1	0	2577	44*	17	26
Cc1noc(C)c1NC(=O)Nc1ccc2c(c1)C(=O)N([C@@H](C)CO)C[C@H](C)[C@@H](CN(C)C(=O)Nc1ccc3c(c1)OCO3)OCCCC[C@H](C)O2	1	/	/	/	/
CCN(CC)C(=O)C1CCCN(C/C=C/c2ccccc2[N+](=O)[O-])C1 (stereo unspecified)	0	3893	-4	-10	1
CCC(C)Nc1c([N+](=O)[O-])cc(C)cc1[N+](=O)[O-] (stereo unspecified)	/	24719*	?	-7	-3
Cc1n[nH]c(=O)nc1Nc1ccc(O)cc1	21*	10842	0	2	0
COc1cc2nc(SCc3ccc(Cl)cc3Cl)n(Cc3cccs3)c(=N)c2cc1OC	/	20638*	0	-1	-4
COc1ccc2cc(C#N)c(SCC(=O)NNC(=O)Cc3ccccc3)nc2c1	/	19935*	1	-2	0
CCc1ccc(NC(=O)Cn2cnc3c(=O)n(C)c(=O)n(C)c32)cc1	-1	4216	1	4	3
COc1ccccc1C#Cc1ccc([C@H]2[C@H](C#N)N(C(=O)C3CCC3)[C@H]2CO)cc1	0	/	/	/	/
C[C@H](CO)N1C[C@H](C)[C@@H](CN(C)S(=O)(=O)c2cccs2)Oc2ccc(NS(=O)(=O)c3ccc(Cl)cc3)cc2C1=O	1	/	/	/	/
C[C@H]1CN([C@@H](C)CO)C(=O)c2cccc(N(C)C)c2O[C@@H]1CN(C)S(=O)(=O)c1cn(C)cn1	0	/	/	/	/
C[C@@H]1CN([C@H](C)CO)C(=O)c2cccc(NC(=O)C3CC3)c2O[C@@H]1CN(C)C(=O)Nc1ccc2c(c1)OCO2	0	/	/	/	/
Cc1cc(C(=O)CSc2nc3ccc(Cl)cc3[nH]2)c(C)n1C	/	23487*	-3	-4	-9
Cc1nn2c(Nc3ccc(F)cc3)c3c(nc2c1-c1ccccc1)CCC3	0	2263	-1	-8	0
Cc1noc(C)c1S(=O)(=O)Nc1ccc2c(c1)C(=O)N([C@H](C)CO)C[C@H](C)[C@H](CN(C)C(=O)Nc1ccccc1)O2	1	/	/	/	/
Cc1c(C(=O)NC2=NCCS2)oc2ccccc12	3	21128*	-1	-12	-1
COC(=O)c1ccc(NC(=O)CN2C(=O)C3C4C=CC(C4)C3C2=O)cc1 (stereo unspecified)	/	17210*	-3	-3	-1
c1ccc2cc(Sc3ncnc4c3oc3ccccc34)ccc2c1	/	6000	1	-4	-2
Cc1nnc(SCC(=O)Nc2nccs2)s1	/	20118*	0	-2	-3
Cc1cc(C)c(NC(=O)CSc2nnc(Cc3cccn3C)n2-c2ccc(F)cc2)c(C)c1	0	25100*	-3	-7	-2
C[C@@H](NC(=O)C[C@H]1CC[C@H](NC(=O)c2cccnc2)[C@@H](CO)O1)c1ccccc1	0	/	/	/	/
CC1(C)CC(=O)C=C(NNC(=O)c2ccccc2O)C1	/	16377*	-1	-1	-4
O=C(O)c1ccccc1Nc1ccccc1C(=O)O	3	17128*	?	-7	-2
CCOC(=O)C1CCCCN1Cc1ccccc1C(F)(F)F (stereo unspecified)	/	17635*	5	4	-4
Cc1ccc2c(c1)CCCN2C(=O)c1ccco1	/	22783*	2	-1	-1
O=C(N[C@H]1CC[C@H](CCNS(=O)(=O)c2ccccc2Cl)O[C@@H]1CO)c1ccccc1	1	/	/	/	/
Cc1cc(C)cc(CC2CC(=O)N(c3ccc(Cl)cn3)C2=O)c1 (stereo unspecified)	/	22513*	1	1	-4
